Only some compounds are listed: those with a hit (about 2.9% of all), similar ones and a draw of the others.
PLCb3 inh = PLC-beta3 (human) inhibition, primary screen | Purified PLC-beta3, fluorogenic substrate, fluorescence | inhibition, % at 12.2 µM | hit rate 0.18% among 370,000 | AID 720704; in the data active = inhibition above about 11%;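 note: 0% = median of compound wells on plate and 100% = full blocker control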
ADAM10 inh = ADAM10 inhibition, QFRET primary screen; inhibition, % at 7 µM; hit rate 0.62% among 370,000; O14672; recombinant ADAM10, EDANS/DABCYL FRET peptide cleavage, 3 h;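 active = inhibition above a per-campaign cutoff equal to the mean of compounds falling between control-based bounds plus 3 SD, cut at about 20% in these data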;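 note: 0% = DMSO wells while the 100% control is not disclosed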
PLCg1 inh = inhibitors of human phospholipase C gamma1. P19174. purified PLC-gamma1, fluorogenic substrate, fluorescence. inhibition, % at 12.2 µM. hit rate 0.84% among 370,000. AID 720700; in the data active = inhibition above about 9.5%
ADAM17 inh = inhibitors of human ADAM17 | P78536 | recombinant ADAM17, EDANS/DABCYL FRET peptide cleavage | inhibition, % at 6.95 µM | hit rate 0.83% among 370,000 | AID 720648;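 active = inhibition above the mean of compounds lying between control limits plus 3 SD, set per campaign, cut at about 8.5% in these data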;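 note: 0% = DMSO-only wells as the low control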
KLK7 zymogen act = activators of human kallikrein-7 zymogen | P49862 | purified proKLK7, EDANS-DABCYL substrate fluorescence; 100% is mature enzyme control, 0% vehicle | AID 652039 | activation, % at 7 µM | hit rate 0.9% among 370,000;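 active = activation above the mean of all tested compounds plus 3 SD, computed per campaign excluding outliers beyond control limits, cut at about 13% in these data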
ADAM10 ctr = ADAM10 inhibition, counter-screen for ADAM17 exosite hits. hit rate 47% among 2,900. inhibition, % at 6.95 µM. AID 743256. shares compounds with ADAM17 inh. recombinant ADAM10, EDANS/DABCYL FRET peptide cleavage, 3 h;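 active = mean inhibition over the triplicate runs exceeds the activity threshold set in the earlier primary screen, cut at about 20% in these data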;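 note: 0% = DMSO wells and 100% = marimastat wells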
ADAM17 confirm = human ADAM17 inhibition, confirmation; shares compounds with ADAM17 inh; recombinant ADAM17, EDANS/DABCYL QFRET peptide cleavage; inhibition, % at 6.95 µM; hit rate 65% among 2,900; AID 743257;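 active = mean inhibition across replicates above the hit cutoff set in the primary screen, cut at about 8.5% in these data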;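 note: 0% = DMSO wells and 100% = marimastat wells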
The depositor's hits bear a star; i = inactive; . = no result shown.

SMILES	PLCb3 inh	ADAM10 inh	PLCg1 inh	ADAM17 inh	KLK7 zymogen act	ADAM10 ctr	ADAM17 confirm
COc1ccc(Nc2oc(COc3ccc(C)cc3)nc2C#N)cc1	1.1	19.7	-1.0	6.0	0.3	.	.
Cc1c(OC(C)C(=O)O)ccc2c3c(c(=O)oc12)CCCC3 (stereo not drawn)	-75.0	i	-52.1	-261.3	2.3	.	.
CC(C)(C)c1ccc(C2(C)NC(=O)N(CC(=O)c3ccc[nH]3)C2=O)cc1 (stereo not drawn)	0.0	14.7	2.1	11.0*	0.5	3.9	3.4
O=C(CSc1nnc(-c2cccc(Cl)c2)n1Cc1ccco1)Nc1ccc2c(c1)OCO2	-1.3	5.8	-2.8	3.7	0.9	.	.
CC(=N)c1c(O)cc(C)oc1=O	2.2	3.9	4.8	-0.1	-0.5	.	.
Cc1cccc(Nc2nc(N)c([N+](=O)[O-])c(N3CC(C)CC(C)C3)n2)c1 (stereo not drawn)	5.8	20.4*	2.0	9.4*	0.0	30.8*	16.9*
C(=C\c1ccccc1)/CN1CCN(C(c2cccc3ccccc23)c2nnnn2Cc2ccccc2)CC1 (stereo not drawn)	0.0	18.6	8.5	11.9*	0.2	23.2*	9.6*
COc1ccc(OC)c(NC(=S)NCc2ccccc2OC)c1	-0.5	-4.2	-2.0	-4.6	1.0	.	.
CCN1C(=O)c2cccc3c(NC(=O)c4ccccc4)ccc1c23	-132.6	-6.8	-99.5	-2.4	-0.3	.	.
COc1ccc(/C=N/NC2=NS(=O)(=O)c3ccccc32)cc1	-8.5	0.0	-2.7	-3.0	-0.1	.	.
O=C(COc1ccccc1F)NNC(=O)c1cccc(-n2cccc2)c1	1.7	11.1	3.1	14.7*	0.3	-0.7	3.0
COc1ccc(OC)c(NC(=O)c2cc(-c3ccc(F)cc3OC(C)C)n[nH]2)c1	-6.9	16.7	-3.4	8.8*	-0.2	10.5	9.3*
CCOc1ccc(CCNC(=O)CN2C(=O)c3cccnc3Oc3ccc(Cl)cc32)cc1	-6.7	3.4	7.5	11.0*	0.5	21.1*	18.6*
CCNc1ccc2noc3c2c1C(=O)c1ccccc1-3	i	6.3	i	9.0*	-21.2	-2.5	5.3
O=C(OCCC1Oc2cccnc2NC1=O)c1ccc([N+](=O)[O-])cc1 (stereo not drawn)	1.8	12.7	1.8	9.1*	-0.4	2.0	5.8
Cc1c(C)c2c(OCC(=O)NCC(O)c3ccccc3)cc3c(c2oc1=O)CCC(C)(C)O3 (stereo not drawn)	-45.5	-224.8	-34.8	-52.6	-2.1	.	.
CS/C(=C\[N+](=O)[O-])Nc1ccc(F)cc1	8.2	11.9	5.7	12.7*	-0.2	6.7	3.0
CCCNC(=O)COC(=O)C1CCN(S(=O)(=O)c2ccc3c(c2)OCCO3)CC1	0.1	-5.4	0.7	0.4	0.5	.	.
Nc1ccc(S(=O)(=O)NNC(=O)C(=O)NNc2ccccc2)cc1	2.9	11.4	2.5	1.8	-0.4	.	.
COc1ccc(C(O)c2nc(-c3cccc(F)c3)cs2)cc1 (stereo not drawn)	0.7	17.8	2.8	9.9*	0.5	2.2	2.1
CCC(=O)N1CCC1(C)C(=O)Nc1cnc2ccccc2c1 (stereo not drawn)	2.4	0.5	4.2	0.9	0.2	.	.
C[C@H](CO)N1C[C@H](C)[C@@H](CN(C)C(=O)Nc2ccc3c(c2)OCO3)Oc2ccc(NC(=O)Nc3ccc(C(F)(F)F)cc3)cc2C1=O	-3.3	18.7	-3.2	10.5*	-0.1	20.6*	14.8*
COc1ccc(NC(=O)c2cc(C3CCCCN3S(=O)(=O)Cc3ccccc3)on2)c(C)c1 (stereo not drawn)	2.5	5.9	0.9	5.8	0.7	.	.
Cc1ccc(-n2c(SCC(=O)Nc3ccc(S(=O)(=O)Nc4cc(C)nc(C)n4)cc3)nnc2-c2cccs2)cc1	-2.9	-0.8	-1.9	-2.2	0.2	.	.
COc1ccc(/C=N/NC(N)=S)cc1OC(=O)c1ccccc1	-5.8	-1.3	2.8	9.1*	-0.4	9.6	7.6
SMILES	PLCb3 inh	ADAM10 inh	PLCg1 inh	ADAM17 inh	KLK7 zymogen act	ADAM10 ctr	ADAM17 confirm
CCCCNC(=O)C1(C(=O)c2ccc(OC)cc2)CC(C(=O)OCC)=NO1 (stereo not drawn)	0.6	3.4	3.4	2.0	0.4	.	.
CC(C)(C)OC(=O)NCCCC[C@H](NC(=O)c1nc[nH]c1C(=O)NC1CCN(C(=O)OC(C)(C)C)CC1)C(=O)OC(C)(C)C	-1.4	16.7	-4.3	8.9*	0.8	-10.3	3.4
CC(=O)N(/N=C1\Sc2ccccc2C1=O)c1ccc(C)cc1C	-2.5	0.7	-0.1	-0.6	-0.1	.	.
Cc1cccnc1NC(=O)c1ccc(Br)o1	5.3	-2.2	6.2	8.6*	0.0	-4.2	-0.1
COc1ccc(OC)c(-c2csc(NC(=O)Cc3ccc(F)cc3)n2)c1	-1.1	9.8	2.6	8.6*	0.1	31.9*	15.7*
OC(COC(c1ccc(Cl)cc1)c1ccc(Cl)cc1)CN1CCN(c2ccccn2)CC1 (stereo not drawn)	-0.5	15.0	2.7	9.1*	0.5	22.3*	13.0*
O=C(c1cccs1)n1ccc2ccc(-c3ccc4ccn(C(=O)c5cccs5)c4c3)cc21	-28.8	-10.0	-21.2	-2.2	-5.0	.	.
CN1OC[C@@H]2CN(Cc3ccc4c(c3)OCO4)[C@H](c3ccc(-n4ccnc4)cc3)C[C@@H]21	3.0	-4.6	2.5	2.0	-0.3	.	.
Cc1ccc(OCc2nnc(SCC(=O)Nc3cccc4ccccc34)n2Cc2ccco2)cc1	1.0	16.8	2.4	10.0*	0.0	38.8*	19.3*
COC(=O)C1CN(CCO)CCS(=O)(=O)N1Cc1cn(Cc2ccc(C)cc2)nn1 (stereo not drawn)	2.7	-0.4	0.7	-0.3	0.3	.	.
COC(=O)c1c(-c2cccc3ccccc23)csc1NC(=O)Cc1ccc(OC)c(OC)c1	-0.2	17.4	-2.2	10.3*	-0.5	13.8	10.1*
CCCC1CCC2(CCC(=O)N2CCO)CC1 (stereo not drawn)	0.8	-0.6	1.6	-0.3	-0.5	.	.
CN(C)c1ccc(C2CNC(c3ccc(Cl)c([N+](=O)[O-])c3)c3[nH]c4ccccc4c32)cc1 (stereo not drawn)	-167.5	3.2	-115.0	1.0	-0.3	.	.
COc1ccc(Cn2cc(CN3[C@@H](C)COc4cc(Br)ccc4S3(=O)=O)nn2)cc1	-0.7	-6.3	-1.7	-2.2	-0.1	.	.
Cc1ccc(NC(=O)c2cc([N+](=O)[O-])ccc2NCc2cccnc2)cc1	3.7	11.8	5.4	9.2*	0.3	15.4	8.6

Screening data as filed in PubChem BioAssay.
